Measured values from PubChem BioAssay AID1159580 (chemical genetic matrix, 2015).
The whole screen tested about 5,500 compounds, of which about 2,000 (36%) were called active. Not shown: some 18% with an inconclusive outcome. No stated cut-off is given here; in the data, active means normalized growth mostly below about 0.91 (no sharp cut-off); inconclusive means no clear call, values can overlap the other calls; inactive means mostly above about 0.92. The list shows a part of the results.

Experiment: chemical genetic growth profiling, strain panel (AID 1159580);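 further: tested at 20 µM; growth read once vehicle control cultures reached saturation at 30 °C; 1 = growth at the plate median or of vehicle wells; lower values mean less growth of the strain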
Conditions: growth OD
[1] = S. cerevisiae deletion strains, locus YAL013W, strain DEP1, active compounds read low
[2] = S. cerevisiae deletion strains, locus YBR229C, strain ROT2, active compounds read low
[3] = S. cerevisiae deletion strains, locus YDL101C, strain DUN1, active compounds read low
[4] = S. cerevisiae deletion strains, locus YDR150W, strain NUM1, active compounds read low
[5] = S. cerevisiae deletion strains, locus YEL061C, strain CIN8, active compounds read low
[6] = S. cerevisiae deletion strains, locus YGR078C, strain PAC10, active compounds read low
[7] = S. cerevisiae deletion strains, locus YHR030C, strain SLT2, active compounds read low
[8] = S. cerevisiae deletion strains, locus YHR087W, strain rtc3, active compounds read low
[9] = S. cerevisiae deletion strains, locus YJL187C, strain SWE1, active compounds read low
[10] = S. cerevisiae deletion strains, locus YJR043C, strain POL32, active compounds read low
[11] = S. cerevisiae deletion strains, locus YJR075W, strain HOC1, active compounds read low
[12] = S. cerevisiae deletion strains, locus YLR039C, strain RIC1, active compounds read low
[13] = S. cerevisiae deletion strains, locus YLR058C, strain SHM2 (second series), active compounds read low
[14] = S. cerevisiae deletion strains, locus YLR085C, strain ARP6, active compounds read low
[15] = S. cerevisiae deletion strains, locus YLR262C, strain YPT6, active compounds read low
[16] = S. cerevisiae deletion strains, locus YML094W, strain GIM5, active compounds read low
[17] = S. cerevisiae deletion strains, locus YMR219W, strain ESC1, active compounds read low
[18] = S. cerevisiae deletion strains, locus YMR263W, strain SAP30, active compounds read low
[19] = S. cerevisiae deletion strains, locus YNL153C, strain GIM3, active compounds read low
[20] = S. cerevisiae deletion strains, locus YNL298W, strain CLA4 (second series), active compounds read low
[21] = S. cerevisiae deletion strains, locus YNL322C, strain KRE1, active compounds read low
[22] = S. cerevisiae deletion strains, locus YNR030W, strain Alg12, active compounds read low
[23] = S. cerevisiae deletion strains, locus YOL006C, strain TOP1, active compounds read low
[24] = S. cerevisiae deletion strains, locus YPL055C, strain LGE1, active compounds read low
[25] = S. cerevisiae deletion strains, locus YPL241C, strain CIN2, active compounds read low
[26] = S. cerevisiae deletion strains, locus YPR135W, strain CTF4, active compounds read low

Measured: normalized growth

Cc1ccc(-c2csc(-c3ccc(Cl)cc3)n2)c(C)c1
active: [7] 0.611 | [14] 0.753 | [23] 0.686
inactive: [1] 0.979 | [2] 0.978 | [3] 0.968 | [4] 0.987 | [5] 0.914 | [6] 0.989 | [8] 0.956 | [9] 0.994 | [10] 0.994 | [11] 1.01 | [12] 0.926 | [13] 0.988 | [15] 0.952 | [16] 0.9 | [17] 0.998 | [18] 1.01 | [19] 1.01 | [20] 0.908 | [21] 0.987 | [22] 0.949 | [24] 0.968 | [25] 1.1 | [26] 0.772

Cc1ccc2nc(-c3ccc(Cl)cc3)cn2c1
inactive: S. cerevisiae deletion strains, locus YAR019C, strain CDC15, active compounds read low 0.961 | S. cerevisiae deletion strains, locus YBL105C, strain PKC1, active compounds read low 0.97 | S. cerevisiae deletion strains, locus YBR135W, strain CKS1, active compounds read low 0.968 | S. cerevisiae deletion strains, locus YBR136W, strain MEC1, active compounds read low 0.968 | S. cerevisiae deletion strains, locus YBR160W, strain CDC28, active compounds read low 0.954 | S. cerevisiae deletion strains, locus YDL017W, strain CDC7, active compounds read low 0.964 | S. cerevisiae deletion strains, locus YDL028C, strain MPS1, active compounds read low 0.974 | [3] 0.969 | S. cerevisiae deletion strains, locus YDL108W, strain KIN28, active compounds read low 0.971 | S. cerevisiae deletion strains, locus YDL132W, strain cdc53, active compounds read low 0.962 | S. cerevisiae deletion strains, locus YDL214C, strain PRR2, active compounds read low 0.95 | S. cerevisiae deletion strains, locus YDR052C, strain DBF4, active compounds read low 0.972 | S. cerevisiae deletion strains, locus YDR054C, strain cdc34, active compounds read low 0.949 | S. cerevisiae deletion strains, locus YDR226W, strain ADK1, active compounds read low 0.959 | S. cerevisiae deletion strains, locus YDR477W, strain SNF1, active compounds read low 0.933 | S. cerevisiae deletion strains, locus YER123W, strain YCK3, active compounds read low 0.89 | S. cerevisiae deletion strains, locus YER133W, strain GLC7, active compounds read low 0.923 | S. cerevisiae deletion strains, locus YFL009W, strain cdc4, active compounds read low 0.967 | S. cerevisiae deletion strains, locus YFL029C, strain CAK1, active compounds read low 0.956 | S. cerevisiae deletion strains, locus YFR003C, strain YPI1, active compounds read low 0.97 | S. cerevisiae deletion strains, locus YFR019W, strain FAB1, active compounds read low 0.944 | S. cerevisiae deletion strains, locus YFR028C, strain CDC14, active compounds read low 0.958 | S. cerevisiae deletion strains, locus YGR040W, strain KSS1, active compounds read low 0.911 | S. cerevisiae deletion strains, locus YGR052W, strain FMP48, active compounds read low 0.974 | S. cerevisiae deletion strains, locus YGR092W, strain DBF2, active compounds read low 0.903 | [7] 0.889 | S. cerevisiae deletion strains, locus YHR079C, strain IRE1, active compounds read low 0.936 | S. cerevisiae deletion strains, locus YHR082C, strain KSP1, active compounds read low 1 | S. cerevisiae deletion strains, locus YHR205W, strain SCH9, active compounds read low 0.966 | S. cerevisiae deletion strains, locus YIL147C, strain SLN1, active compounds read low 0.975 | S. cerevisiae deletion strains, locus YJL095W, strain BCK1, active compounds read low 0.948 | S. cerevisiae deletion strains, locus YJL128C, strain PBS2, active compounds read low 0.966 | S. cerevisiae deletion strains, locus YJL157C, strain FAR1, active compounds read low 0.92 | S. cerevisiae deletion strains, locus YJR016C, strain ILV3, active compounds read low 0.97 | S. cerevisiae deletion strains, locus YJR066W, strain TOR1 (second series), active compounds read low 0.937 | S. cerevisiae deletion strains, locus YJR066W, strain TOR1, active compounds read low 0.953 | S. cerevisiae deletion strains, locus YKL048C, strain ELM1, active compounds read low 0.956 | S. cerevisiae deletion strains, locus YKL067W, strain YNK1, active compounds read low 0.936 | S. cerevisiae deletion strains, locus YKL101W, strain HSL1, active compounds read low 0.953 | S. cerevisiae deletion strains, locus YKL193C, strain SDS22, active compounds read low 0.961 | S. cerevisiae deletion strains, locus YKL203C, strain TOR2, active compounds read low 0.97 | S. cerevisiae deletion strains, locus YLR113W, strain HOG1, active compounds read low 0.906 | S. cerevisiae deletion strains, locus YLR133W, strain CKI1, active compounds read low 0.953 | S. cerevisiae deletion strains, locus YLR403W, strain SFP1, active compounds read low 0.93 | S. cerevisiae deletion strains, locus YML070W, strain DAK1, active compounds read low 0.91 | S. cerevisiae deletion strains, locus YMR001C, strain CDC5, active compounds read low 0.965 | S. cerevisiae deletion strains, locus YMR205C, strain PFK2 (second series), active compounds read low 0.952 | S. cerevisiae deletion strains, locus YMR277W, strain FCP1, active compounds read low 0.961 | S. cerevisiae deletion strains, locus YNL006W, strain LST8, active compounds read low 0.962 | S. cerevisiae deletion strains, locus YNL020C, strain ARK1, active compounds read low 0.946 | S. cerevisiae deletion strains, locus YNL161W, strain CBK1, active compounds read low 0.961 | S. cerevisiae deletion strains, locus YNL183C, strain NPR1, active compounds read low 0.928 | S. cerevisiae deletion strains, locus YNL207W, strain RIO2, active compounds read low 0.97 | S. cerevisiae deletion strains, locus YNL222W, strain SSU72, active compounds read low 0.958 | S. cerevisiae deletion strains, locus YNL307C, strain MCK1 (second series), active compounds read low 0.907 | S. cerevisiae deletion strains, locus YOL078W, strain AVO1, active compounds read low 0.97 | S. cerevisiae deletion strains, locus YOL136C, strain PFK27, active compounds read low 0.921 | S. cerevisiae deletion strains, locus YOR061W, strain CKA2, active compounds read low 0.948 | S. cerevisiae deletion strains, locus YOR119C, strain RIO1, active compounds read low 0.982 | S. cerevisiae deletion strains, locus YOR231W, strain MKK1, active compounds read low 0.884 | S. cerevisiae deletion strains, locus YOR329C, strain SCD5, active compounds read low 0.969 | S. cerevisiae deletion strains, locus YPL031C, strain PHO85, active compounds read low 0.949 | S. cerevisiae deletion strains, locus YPL153C, strain RAD53, active compounds read low 0.899 | S. cerevisiae deletion strains, locus YPL204W, strain HRR25, active compounds read low 0.9 | S. cerevisiae deletion strains, locus YPL209C, strain IPL1, active compounds read low 0.959 | S. cerevisiae deletion strains, locus YPL256C, strain CLN2, active compounds read low 0.909 | S. cerevisiae deletion strains, locus YPR025C, strain CCL1, active compounds read low 0.969 | S. cerevisiae deletion strains, locus YPR106W, strain ISR1, active compounds read low 0.964 | S. cerevisiae deletion strains, locus YPR111W, strain DBF20, active compounds read low 0.96 | S. cerevisiae deletion strains, strain NNK1, active compounds read low 0.986 | S. cerevisiae deletion strains, strain TSCII, active compounds read low 0.959

CC(C)(C)c1cc(-c2csc(-c3ccc(Cl)cc3)n2)cc(C(C)(C)C)c1O
inactive: [1] 1 | [2] 1.02 | S. cerevisiae deletion strains, locus YCL061C, strain MRC1, active compounds read low 1.01 | [3] 1.02 | S. cerevisiae deletion strains, locus YDL134C, strain PPH21, active compounds read low 1.02 | [4] 0.943 | [5] 1.03 | [6] 1.01 | [7] 1.09 | [8] 1.01 | [9] 1.02 | [10] 1.01 | [11] 1.03 | [12] 1.09 | [13] 1.02 | [15] 1.05 | [16] 1.03 | [17] 1.01 | [18] 0.96 | [19] 1 | [20] 1.04 | [21] 1.01 | [22] 1.03 | [23] 1.18 | [24] 0.911 | [25] 1.01 | [26] 1.07 | S. cerevisiae strains, strain wild type, active compounds read low 1.02
active: [14] 1.22 [resistant]
